Test results from PubChem BioAssay.
Values joined by “and” are separate entries in the source; they are usually repeats but may differ in a detail not shown here. Equal values may be shown once. Where a SMILES comes first, the peptide text is derived from it.

What was measured:
[1] = tested on: Botulinum neurotoxin type F light chain protease (Clostridium botulinum); test: Botulinum neurotoxin type F light chain protease inhibition, multiplex microsphere flow cytometry, validation set (AID 588459); conditions: multiplex microsphere protease substrate cleavage assay, at 10 µM, stronger effect = higher value
[2] = molecular target: Botulinum neurotoxin type A (Clostridium botulinum) (UniProt P0DPI0); test: BoNT/A light chain protease inhibitors, biochemical, multiplex microsphere flow cytometry, validation set (AID 588460); conditions: at 10 µM, stronger effect = higher value
Chain of Botulinum neurotoxin type A (Clostridium botulinum) (P0DPI0 whole entry, looked up): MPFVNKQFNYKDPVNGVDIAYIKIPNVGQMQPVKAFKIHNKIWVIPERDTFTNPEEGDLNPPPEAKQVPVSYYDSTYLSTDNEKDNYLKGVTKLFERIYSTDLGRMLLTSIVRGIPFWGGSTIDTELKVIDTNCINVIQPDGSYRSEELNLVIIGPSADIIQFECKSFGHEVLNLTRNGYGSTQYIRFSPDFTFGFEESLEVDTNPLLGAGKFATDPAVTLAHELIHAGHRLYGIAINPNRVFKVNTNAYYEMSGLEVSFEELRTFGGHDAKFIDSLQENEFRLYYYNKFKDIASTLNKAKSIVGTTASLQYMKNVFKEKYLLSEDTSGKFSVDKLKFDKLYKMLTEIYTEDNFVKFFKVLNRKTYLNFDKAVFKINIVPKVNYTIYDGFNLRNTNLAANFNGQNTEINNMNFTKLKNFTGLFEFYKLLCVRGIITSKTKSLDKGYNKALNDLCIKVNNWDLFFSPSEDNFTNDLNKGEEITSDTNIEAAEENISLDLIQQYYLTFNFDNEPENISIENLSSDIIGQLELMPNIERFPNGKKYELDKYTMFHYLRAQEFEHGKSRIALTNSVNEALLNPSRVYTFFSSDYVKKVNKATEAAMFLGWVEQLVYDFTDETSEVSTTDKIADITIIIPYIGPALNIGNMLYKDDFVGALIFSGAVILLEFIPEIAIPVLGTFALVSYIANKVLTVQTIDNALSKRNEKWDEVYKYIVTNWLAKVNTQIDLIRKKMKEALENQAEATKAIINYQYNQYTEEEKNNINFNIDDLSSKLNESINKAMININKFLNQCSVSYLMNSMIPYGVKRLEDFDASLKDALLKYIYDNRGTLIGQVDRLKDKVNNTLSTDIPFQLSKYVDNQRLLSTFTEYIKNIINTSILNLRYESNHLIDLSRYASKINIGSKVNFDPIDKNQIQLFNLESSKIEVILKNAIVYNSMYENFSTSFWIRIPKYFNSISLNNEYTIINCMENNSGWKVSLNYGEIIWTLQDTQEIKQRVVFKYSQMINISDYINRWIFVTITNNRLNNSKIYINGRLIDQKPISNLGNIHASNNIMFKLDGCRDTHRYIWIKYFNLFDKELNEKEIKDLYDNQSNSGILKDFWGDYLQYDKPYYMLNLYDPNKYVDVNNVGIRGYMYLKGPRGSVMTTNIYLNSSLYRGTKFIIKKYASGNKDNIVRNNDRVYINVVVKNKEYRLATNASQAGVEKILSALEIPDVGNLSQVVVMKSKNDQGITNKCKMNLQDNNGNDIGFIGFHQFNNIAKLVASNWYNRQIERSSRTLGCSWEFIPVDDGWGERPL

[3] = molecular target: Lethal factor (Bacillus anthracis) (UniProt P15917); test: Lethal factor protease inhibitors, Bacillus anthracis, multiplex microsphere cleavage assay, validation set (AID 588461); conditions: flow cytometry, at 10 µM, stronger effect = higher value
Chain of Lethal factor (Bacillus anthracis) (P15917 whole entry, looked up): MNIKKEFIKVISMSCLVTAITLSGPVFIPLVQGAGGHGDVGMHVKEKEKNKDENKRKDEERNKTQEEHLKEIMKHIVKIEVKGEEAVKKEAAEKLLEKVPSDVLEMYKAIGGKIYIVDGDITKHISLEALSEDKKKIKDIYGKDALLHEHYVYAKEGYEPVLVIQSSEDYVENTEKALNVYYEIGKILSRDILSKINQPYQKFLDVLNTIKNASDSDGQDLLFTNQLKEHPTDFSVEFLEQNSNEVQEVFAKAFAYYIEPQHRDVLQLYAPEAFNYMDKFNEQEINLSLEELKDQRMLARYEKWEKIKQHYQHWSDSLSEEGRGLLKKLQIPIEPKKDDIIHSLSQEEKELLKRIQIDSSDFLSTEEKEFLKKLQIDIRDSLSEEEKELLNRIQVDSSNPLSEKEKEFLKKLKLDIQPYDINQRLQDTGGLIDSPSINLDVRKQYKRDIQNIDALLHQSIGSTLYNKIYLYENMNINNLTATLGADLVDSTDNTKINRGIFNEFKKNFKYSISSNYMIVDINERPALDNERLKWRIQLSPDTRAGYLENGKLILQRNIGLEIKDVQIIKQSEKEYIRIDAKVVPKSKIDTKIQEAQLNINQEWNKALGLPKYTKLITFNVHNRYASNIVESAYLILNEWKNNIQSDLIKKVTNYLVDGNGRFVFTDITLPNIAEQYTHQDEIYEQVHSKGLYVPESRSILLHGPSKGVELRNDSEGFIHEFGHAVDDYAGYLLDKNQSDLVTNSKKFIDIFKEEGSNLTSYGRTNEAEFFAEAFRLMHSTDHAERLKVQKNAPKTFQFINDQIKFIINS

Measured: inhibition

O=C(c1ccc(Cl)cc1)C1CCCN(C(=O)/C=C/c2ccccn2)C1 (centres undefined)
inactive: [1] 2.6% | [2] -0.7% | [3] 6%

CCOC(=O)[C@H](CCc1ccccc1)N[C@@H](C)C(=O)N1CCC[C@H]1C(=O)O
inactive: [1] 3.5% | [2] 0.2% | [3] 3.9%

Cn1c(=O)c2c(nc(SCCN3CCCCC3)n2C)n(C)c1=O
inactive: [1] -1.4% | [2] 0.2% | [3] -4.6%

Cc1ccc2c(c1)C(C)(C)[C@]1(C)NC(=O)CCN21
inactive: [1] -1.8% | [2] -0.2% | [3] 0%

COc1cccc(/C=C/C(=O)c2c(O)cc(C)oc2=O)c1O
inactive: [1] 7% | [2] 1.7% | [3] 5.4%

C[C@]12CCC(=O)C=C1[C@H](O)C[C@@H]1[C@@H]2[C@@H](O)C[C@@]2(C)[C@H]1CC[C@]2(O)C(=O)CO
inactive: [1] -0.1% | [2] -0.3% | [3] 4.2%

c1ccc(Nc2ccccn2)nc1
inactive: [1] 2.3% | [2] -2.1% | [3] -4.7%

Cc1ccc(NCCC(=O)c2ccccc2)cc1Cl
inactive: [1] 4.1% | [2] 0.4% | [3] -2.5%

CC12CCC(C(=O)NCc3ccccn3)(OC1=O)C2(C)C (centres undefined)
inactive: [1] -1.4% | [2] -1.3% | [3] 3%

COc1ccc2c(c1)c(=O)oc1cc3occ(C(C)(C)C)c3cc12
inactive: [1] 1.2% | [2] 1.4% | [3] 6.9%

COc1ccc2[nH]c(=O)c(CN(C(=O)c3ccco3)C(C)C)cc2c1
inactive: [1] 0.1% | [2] 1% | [3] 2.1%

O=c1cc(-c2ccccc2)oc2cc(OCc3ccccc3)cc(O)c12
inactive: [1] -0.8% | [2] -0.6% | [3] -4.8%

COCCn1c(SCCOc2ccccc2)nc2ccccc2c1=O
inactive: [1] 1.6% | [2] -0.3% | [3] -1.1%

COc1cccc(N2CC(O)=C(c3nc4ccccc4c(=O)[nH]3)C2=N)c1
inactive: [1] -2.2% | [2] -1.1% | [3] -6.2%

CCN(CC)CCNC(=O)c1cc(Cl)c(N)cc1OC
inactive: [1] -1.3% | [2] -0.2% | [3] 0%

O=C(NCCNc1ccc(Cl)cc1[N+](=O)[O-])c1cccnc1
inactive: [1] 0.4% | [2] -1.2% | [3] 2%

O=C1C(=O)c2ccccc2C(O)=C1c1ccccc1F
inactive: [1] 4.6% | [2] 0.5% | [3] -1.5%

Cc1cccc(OCC(=O)Nc2ccc(C(=O)NCC(C)C)cc2)c1
inactive: [1] 4.2% | [2] 0.3% | [3] -4.3%

COc1ccccc1C(=O)Oc1ccc2c(c1)O/C(=C\c1ccncc1)C2=O
inactive: [1] -0.7% | [2] 0.7% | [3] -8.2%

N#CCC(N)=C(C#N)C#N
inactive: [1] -6% | [2] -2% | [3] -6%

O=C(O)CCSCCC(=O)O
inactive: [1] 1.3% | [2] -1.1% | [3] -7.4%

CCOC(=O)[C@H]1O[C@@H]1C(=O)N[C@@H](CC(C)C)C(=O)NCCC(C)C
inactive: [1] 1.7% | [2] -1.4% | [3] -2.8%

OCCN1CCN(CCCN2c3ccccc3Sc3ccc(C(F)(F)F)cc32)CC1
inactive: [1] -3.2% | [2] -0.1% | [3] -5.1%

CCOC(=O)C(=O)N1CCN(c2ccccc2OC)CC1
inactive: [1] 1.5% | [2] -1.1% | [3] -4.9%

COc1ccc(C(=O)Nc2cccnc2)cc1C(=O)Nc1cccnc1
inactive: [1] 2.9% | [2] 1.3% | [3] -0.7%

O=C(CC(NC(=O)OCc1ccccc1)C(=O)O)OCc1ccccc1 (centres undefined)
inactive: [1] -3.2% | [2] -2.1% | [3] 2.5%

C[C@H](NC(=O)Nc1ccccc1F)C(=O)O
inactive: [1] -3.8% | [2] -0.3% | [3] -3.2%

Nc1cnn(C2OC(CO)C(O)C2O)c(=O)n1 (centres undefined)
inactive: [1] 0.5% | [2] 0% | [3] -3.7%

Cc1cc(-c2ccccc2)nnc1NCCN1CCOCC1
inactive: [1] -0.7% | [2] -0.4% | [3] -2.3%

Fc1ccc(C(c2ccc(F)cc2)N2CCN(C/C=C/c3ccccc3)CC2)cc1
inactive: [1] -5.9% | [2] -1.8% | [3] -5.7%

CC1(C)C(=O)OC(/C=C\c2ccccc2)C(C)(C)C1=O (centres undefined)
inactive: [1] 1.5% | [2] 0.1% | [3] 4.5%

O=C1NC2(Nc3ccccc31)C(=O)Nc1ccc(Br)cc12 (centres undefined)
inactive: [1] -0.5% | [2] -1% | [3] 6.8%

NC12CC3CC(C1)CC(O)(C3)C2
inactive: [1] 4.4% | [2] -0.4% | [3] -0.7%

O=C1c2ccccc2N2C(=O)c3ccccc3C2N1Cc1ccco1 (centres undefined)
inactive: [1] 3.3% | [2] 0.7% | [3] 2.8%

CCC12CN3CC(CC)(CN(C1)C31C(=O)N(C)c3ccc(C)cc31)C2=O (centres undefined)
inactive: [1] -1.6% | [2] 0.1% | [3] -7.3%

Cc1cccc(N(C)C(=S)Oc2ccc3ccccc3c2)c1
inactive: [1] -0.1% | [2] -0.6% | [3] -4.3%

O=[N+]([O-])c1cccc2cn[nH]c12
inactive: [1] 6.9% | [2] 3% | [3] 6.3%

Nc1nnc(CSCc2ccc(Cl)cc2Cl)s1
inactive: [1] 0.7% | [2] -0.6% | [3] 6.8%

CCNC(=O)C12CCC(C)(C(=O)O1)C2(C)C (centres undefined)
inactive: [1] -1% | [2] -1% | [3] -7.4%

Cc1ncoc1C(=O)N1CCCC(C(=O)c2ccc(-c3ccccc3)c(F)c2)C1 (centres undefined)
inactive: [1] -2.3% | [2] -0.1% | [3] -5.3%

CC(C)(C)n1c(=O)[nH]c2c(c1=O)CCC2
inactive: [1] 1.8% | [2] -0.4% | [3] -3.9%

O=C(Cc1ccccc1[N+](=O)[O-])NCCCN1CCOCC1
inactive: [1] -1.6% | [2] -0.1% | [3] 6.7%

CC1(C)O[C@@H]2C[C@H]3[C@@H]4CCC5=CC(=O)C=C[C@]5(C)[C@@]4(F)[C@@H](O)C[C@]3(C)[C@]2(C(=O)CO)O1
inactive: [1] -2.6% | [2] -3.3% | [3] -3.9%

CCc1c(C(C)=O)oc2ccc3c(C)cc(=O)oc3c12
inactive: [1] -1.2% | [2] -2.4% | [3] -2.4%

O=C(CC(C(=O)O)c1c[nH]c2ccccc12)c1ccccc1 (centres undefined)
inactive: [1] 0.3% | [2] 2% | [3] 6.4%

O=C(NCC1CCCCN1)c1cc(OCC(F)(F)F)ccc1OCC(F)(F)F (centres undefined)
inactive: [1] -0.8% | [2] -0.3% | [3] -2%

CC(=O)Nc1ccc2[nH]c(C)c(CC=C(Cl)Cl)c(=O)c2c1
inactive: [1] -0.7% | [2] -1.7% | [3] -4.2%

COc1ccccc1C(=O)Nc1cc2cc(Br)ccc2oc1=O
inactive: [1] 3.8% | [2] 1.1% | [3] 0.4%

CC(=O)NC(CC(C)C)C(=O)NC(Cc1ccccc1)C(N)=O (stereo not drawn) (Ac-Leu-Phe-NH2; configuration not given here)
inactive: [1] 3.1% | [2] 0.2% | [3] -1.4%

CC(C)CCNC(=O)[C@H](CC(C)C)NC(=O)[C@H]1O[C@@H]1C(=O)O
inactive: [1] -3.8% | [2] 1.5% | [3] -3%

COC1CCN(C(=O)c2ccc(OC3CCN(Cc4ccccn4)CC3)cc2)CC1
inactive: [1] 2.5% | [2] 2.3% | [3] 0.5%

C[C@H](NC(=O)C1(c2ccccc2)CCN(C(=O)[C@H]2CSCN2C(=O)OC(C)(C)C)CC1)C(=O)O
inactive: [1] -0.9% | [2] -2% | [3] -10.5%

Cc1oc2c(O)c(O)ccc2c(=O)c1-c1ccccc1
inactive: [1] 1.6% | [2] 0.4% | [3] 2%

C[C@]12CC[C@H]3[C@@H](CCC4=CC(=O)CC[C@@]43C)[C@@H]1CC[C@@H]2C(=O)CO
inactive: [1] 3.9% | [2] -2.4% | [3] -10%

Cc1ccccc1OCC(O)CN1CCN(C)CC1 (centres undefined)
inactive: [1] 1% | [2] -0.4% | [3] -2.2%

CC(=O)OC(CC(=O)O)C[N+](C)(C)C (centres undefined)
inactive: [1] 3.4% | [2] 0% | [3] -3.6%

CN(C)CCCN1c2ccccc2Sc2ccc(Cl)cc21
inactive: [1] -3.6% and 2.8% | [2] 0.6% | [3] -0.5% and 0.1%

COC(=O)c1ccc2c(c1)C(=O)/C(=C/c1ccc(O)cc1)O2
inactive: [1] -0.8% | [2] 0.7% | [3] -8.5%

CCOc1ccccc1Oc1coc2cc(OCC(=O)O)ccc2c1=O
inactive: [1] 0% | [2] 1.4% | [3] 0.2%

CCOc1ccc(C(NC(C)=O)c2ccc(OC)c(OC)c2)cc1 (centres undefined)
inactive: [1] -2.9% | [2] -0.9% | [3] 5.8%

Oc1ccc(/C=C/c2cc(O)cc(O)c2)cc1
inactive: [1] -6.7% | [2] -2.2% | [3] 3.7%

C[N+](C)(C)CCOP(=O)(O)OP(=O)([O-])OC[C@H]1O[C@@H](n2ccc(N)nc2=O)[C@H](O)[C@@H]1O
inactive: [1] 6% | [2] 0.6% | [3] 8.1%

CC(C)OC(=O)C1C2C=CC3(CN(CC4CCCO4)C(=O)C13)O2 (centres undefined)
inactive: [1] 0.2% | [2] 0.8% | [3] -2.9%
